Hits are enriched below; roughly 14% of the tested compounds scored in any of these assays.
Pf growth 96h – P. falciparum growth inhibition at 96 hour, primary screen for plastid delayed-death inhibitors. Potency, µM (doses to about 28.7 µM), for inactives: at the highest dose activity change, negative = inhibition, hits mostly inhibitors. P. falciparum luciferase reporter growth, 96 h. 6.9% of 320,000 active. AID 504834; also: potency is read from the fitted curve at half-maximal effect
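Delayed-death screen, second-generation endpoint: infected erythrocytes, 2% hematocrit, 0.05% parasitemia final; 96 hours at 37 C, 5% CO2; luciferase detection reagent; luminescence decrease equals reduced growth.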
Pf growth 48h – inhibits P. falciparum growth in the first generation, 48 h; P. falciparum luciferase growth in erythrocytes, 48 h; Potency, µM (highest dose often 28.7 µM), inactives show at the highest dose activity change, negative = inhibition, actives largely listed as inhibitors; 5.9% of 310,000 active; AID 504832; also: potency is read from the fitted curve at half-maximal effect
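Luminescence readout; reporter = integrated firefly luciferase in P. falciparum. RBC culture at 2% hematocrit, 0.1% parasitemia final, 37 C/5% CO2; decreased signal taken as growth inhibition.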
Giardia FBPA inh – blocks Giardia fructose-bisphosphate aldolase activity. purified Giardia FBPA. Potency, µM (highest dose often 59.6 µM), without a hit: top-dose activity, negative = inhibition, most hits filed as inhibitors. 0.71% of 290,000 active. AID 2451; also: potency is read from the fitted curve at half-maximal effect; nearly all actives have a fitted effect of over 55% in size
Target sequence (A8B2U2 whole entry, looked up): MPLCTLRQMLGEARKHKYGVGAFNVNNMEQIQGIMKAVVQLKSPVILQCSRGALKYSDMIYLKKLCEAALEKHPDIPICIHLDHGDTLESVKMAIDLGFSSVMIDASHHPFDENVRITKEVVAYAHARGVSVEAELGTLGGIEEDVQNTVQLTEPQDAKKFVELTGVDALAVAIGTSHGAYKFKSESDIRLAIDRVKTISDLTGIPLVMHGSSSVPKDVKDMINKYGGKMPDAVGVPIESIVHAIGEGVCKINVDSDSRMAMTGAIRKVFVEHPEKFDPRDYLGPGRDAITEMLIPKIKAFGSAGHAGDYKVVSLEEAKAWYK
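Giardia FBPA (40 nM reagent) was preincubated 10 min at RT with compound (up to 57.5 uM final), then substrate plus GAPDH/TPI/NAD/arsenate coupling system with diaphorase/resazurin was added; resorufin fluorescence (525/598 nm) was read after 20 min.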
HCMV inh – inhibitors of human cytomegalovirus | 4.5% of 410,000 active | activity change, negative = inhibition, % at 57.5 µM | HFF cells, HCMV-luciferase reporter, 72 h; active compounds read low; in the data active = activity change below about -60%; inconclusive = no clear call, values can overlap the other calls; inactive = above about -39%
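Screen run at 2 compound doses on HFFs infected with reporter HCMV, MOI 1 PFU/cell. Luciferase activity from cell lysates at 72 h post infection gave inhibition relative to buffer-only and Salinomycin wells.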
Sm TGR inh – inhibitors of Schistosoma mansoni thioredoxin glutathione reductase; Q962Y6; purified TGR, DTNB reduction, TNB absorbance 405 nm; Potency, µM (highest dose often 114 µM), inactives show top-dose activity change, negative = inhibition, actives largely listed as inhibitors; 3% of 360,000 active; also: potency is read from the fitted curve at half-maximal effect; nearly all actives have a fitted effect of over 60% in size
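Kinetic colorimetric format: TGR-catalysed, NADPH-driven DTNB reduction monitored via TNB absorbance. Enzyme dispensed at 20 nM; compound exposure 15 min at room temperature before reaction start.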
* marks the source's active call; other numbers are inactive results; ? = inconclusive; . = no result shown; ! = a repeat was not active; [ ] = remark or other dose. Unless noted, calls follow the shape of the dose curve; as a rule, active = well fitted curve in the direction sought with a large enough effect; inconclusive = small, poorly fitted or top-dose-only effect, or another doubt; inactive = no such curve, though single readings can be large; an effect the other way counts as inactive or inconclusive. % is scaled to controls: 0 for no effect and ±100 for the full control effect.

SMILES | Pf growth 96h | Pf growth 48h | Giardia FBPA inh | HCMV inh | Sm TGR inh
CC(=O)Cn1c(N2CCC(Cc3ccccc3)CC2)nc2c1c(=O)[nH]c(=O)n2C | ? | 2% | 2% | 43 | 8%
CCc1ccc(Nc2ccc3nonc3c2[N+](=O)[O-])cc1 | . | . | . | 6 | .
O=C(CCn1c(=O)oc2ccccc21)Nc1ccc(N2CCOCC2)cc1 | 13% | -13% | 1% | -8 | 1%
CS(=O)(=O)c1ccc(N)c(SSc2cc(S(C)(=O)=O)ccc2N)c1 | ? | ? | . | -82* | -4%
CCOC(=O)N/N=C/c1ccc(OCCSc2ccc(Cl)cc2)c(OC)c1 | 2.1µM* | 5.2µM* | -2% | 9 | -12%
CCN1CCN(C(c2ccc(F)cc2)c2sc3nc(-c4ccco4)nn3c2O)CC1 (stereo unspecified) | . | . | . | 8 | 5%
Cc1cc(N)nc(=O)n1C1CC(O)C(CO)O1 (stereo unspecified) | . | . | . | -17 | .
CNC(=O)CSc1nnc(-c2ccco2)n1-c1cccc(OC)c1 | 2.1µM* | -13% | 7% | -24 | -15%
O=C1NC2(CCCCC2)C(=O)N1/N=C/c1ccc(O)cc1O | ? | . | 1% | 3 | 0%
Cc1ccc(NC(=S)NCc2ccccc2)cc1[N+](=O)[O-] | ? | 2% | 0% | -96* | -15%
COCCN(C(=O)CCSc1ccc(F)cc1)c1c(N)n(Cc2ccccc2)c(=O)[nH]c1=O | 13µM* | ? | . | -6 | 2%
COC(=O)CC1Oc2ccccc2-n2cc(-c3ccc(F)cc3)nc21 (stereo unspecified) | . | . | . | -32 | 2%
CCOC(=O)C1(S(=O)(=O)c2ccccc2)CCN(Cc2ccc(Cl)cc2)CC1 | 7.4µM* | ? | -19% | -11 | 4%
CCOC(=O)c1c(C)oc(=O)c(CC)c1O | . | . | . | -26 | .
Cc1ccc(CN2CCSc3ccc(C(=O)NC4CCCC4)cc32)cc1 | ? | ? | . | . | 1%
Cc1ccc(S(=O)(=O)N(C)C)cc1NC(=O)CSc1nc2ccccc2[nH]1 | 9.3µM* | ? | -17% | -2 | -2%
CCOc1cc(S(=O)(=O)NCCc2cccc(C)c2)c(OCC)cc1-n1cnnn1 | 6.6µM* | 9.3µM* | -3% | -2 | -5%
Cc1ccc(CSCC(=O)N(C)CC(=O)Nc2ccccc2C(F)(F)F)cc1 | -14% | -9% | . | ? | -5%
COc1ccccc1NC(=O)c1cnc(SCC(=O)NCC2CCCO2)n(C)c1=O (stereo unspecified) | -11% | ? | . | 36 | 3%
CCC(=O)N(Cc1ccco1)C1CC(=O)N(c2ccccc2)C1=O (stereo unspecified) | -13% | 16% | 0% | -39 | -2%
CCOC(=O)c1cnc2c(Cl)c(Cl)ccc2c1NCCN1CCOCC1 | -2% | -1% | -11% | -12 | 40µM*!
C/C(=N\NC(=O)c1cc(O)ccc1O)c1cccc(NC(=O)c2cccc(Cl)c2)c1 | ? | 9% | . | 32 | 63µM*
Fc1ccccc1Nc1nc2c(s1)CCc1ccccc1-2 | 1% | 269% | 20µM* | . | ?
COc1ccc(-c2cc(C(=O)Nc3ccc(O)cc3)c3ccccc3n2)cc1OC | ? | 6.6µM* | -27% | 10 | 6%
CCC(CC)C(=O)Nc1nnc(S(=O)(=O)N(C)c2cc(C)cc(C)c2)s1 | . | . | . | 93 | -11%
SMILES | Pf growth 96h | Pf growth 48h | Giardia FBPA inh | HCMV inh | Sm TGR inh
COc1ccc(/C=N/NC(=O)C(=O)N2CCCCCC2)cc1O | -100% | 0% | . | -14 | 2%
COc1ccc(-c2cc3ccc(O)c(CN4CCOCC4)c3oc2=O)cc1 | . | . | . | 17 | -7%
Cc1ncc(CO)c2c1Oc1nc(-c3ccccc3)nc(SCC(=O)Nc3cccc(C(F)(F)F)c3)c1C2 | . | . | . | -29 | ?
CC1Sc2ccc(S(=O)(=O)N3CCC(C(N)=O)CC3)cc2NC1=O (stereo unspecified) | ? | 12% | . | -26 | -1%
COc1cc2c3c(c1)C1(C(=O)N3C(C)(C)C=C2C)C(C#N)=C(N)Oc2cc(O)ccc21 (stereo unspecified) | . | ? | 3% | 14 | -8%
CC(=O)Nc1nnc(-c2c(-c3c(Cl)cccc3Cl)noc2C)o1 | 26% | 18% | -12% | -27 | 3%
CCn1c(SCc2ccc(C(=O)Nc3nccs3)cc2)nnc1-c1ccc(NC(C)=O)cc1 | 13µM* | ? | 6% | -19 | -28%
COc1cccc(-c2nnc3n2N=C(c2ccccc2OC)CS3)c1 | . | . | -15% | . | .
COc1ccccc1CNS(=O)(=O)c1cc2c3c(c1)CCN3C(=O)CC2 | 6% | ? | . | -7 | -3%
O=C(N/N=C/c1c(Cl)cccc1Cl)c1cccc(F)c1 | 9% | 33% | 4% | -11 | 35µM*
CCn1c(Oc2ccccc2C)nc2c1c(=O)n(C)c(=O)n2C | -4% | 2% | -6% | -74* | -4%
Nc1[nH]c(C(=O)c2ccccc2)c(-c2ccncc2)c1C(=O)NCc1ccc(Cl)cc1 | . | . | . | 9 | .
O=C(Nc1ccc(S(=O)(=O)N2CCCCC2)cc1)c1ccc(CN2CCOCC2)cc1 | -23% | ? | 0% | . | 4%
Cc1ccc(S(=O)(=O)c2nc(S(C)(=O)=O)sc2N2CCC(C)CC2)cc1 | ? | ? | . | -36 | 1.8µM*
COC(=O)CCCC1=CC2=CC(=O)C(C)(OC(=O)c3cccs3)C(=O)C2=CN1Cc1ccco1 (stereo unspecified) | ? | ? | ? | -3 | 35µM*
O=C(/C=C/c1ccccc1Cl)NCCc1ccc(F)cc1 | ? | 4.7µM* | 1% | -21 | -5%
CCCS(=O)(=O)N1CCCC(C(=O)NC2CCCC(C)C2C)C1 (stereo unspecified) | ? | 8% | 2% | -5 | 1%
CCOC(=O)CSc1nc2c(c(=O)n1-c1ccc(OCC)cc1)SCC2 | . | -16% | 1% | -5 | 2%
CCOC(=O)c1c(NC(=O)c2cc(-c3ccc(O)cc3)on2)sc(C(C)=O)c1C | 22% | 32% | 3% | -22 | -9%
CS(=O)(=O)N1CCN(c2ccc(NC(=O)c3cc4ccccc4o3)cc2)CC1 | 88% | 64% | 9% | -17 | 2%
Cc1nc2cnc(N3CCN(C)CC3)nc2n(C2CC2)c1=O | . | . | -8% | . | .
CCOC(=O)C1CCN(c2nc3ccccc3nc2C(C#N)C(=O)NCCc2ccccc2)CC1 (stereo unspecified) | 9.3µM* | 56% | ? | . | -4%
CCCS(=O)(=O)c1c(S(=O)(=O)CCC)c2cnccn2c1C(=O)c1ccc(OC)cc1 | ? | 10µM* | -2% | 26 | -28%
O=C(Nc1ccc(Oc2ccccc2)cc1)c1csc([C@@H]2O[C@H](CO)[C@@H](O)[C@H]2O)n1 | . | . | . | -93* | .

Compound activity from PubChem BioAssay.
